According to PubChem BioAssay AID588675 (Johns Hopkins Ion Channel Center, 2011):
Hit rate of the full screen: of about 310,000 compounds, about 1,900 (0.61%) were called active. This is one part of a sample in which actives are shown more often than they occur.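 Rule for the calls: active = plate-corrected calcium response at least 3 library SD above typical, normal starting fluorescence, not activating the receptor alone; inactive = the rest.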

Biological target: Mas-related G-protein coupled receptor member X1 (Homo sapiens) (UniProt Q96LB2)
Test: allosteric enhancers of human MrgX1 signaling – HEK293 cells, Fluo-4 calcium flux, primary screen (AID 588675);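 note: compound read alongside a low EC10 to EC30 dose of BAM8-22 agonist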;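 for B-score: peak minus trough fluorescence over baseline measured at the second addition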
Conditions: MrgX1-HEK293, Fluo-4 calcium flux, FDSS, at 10 µM; active compounds read high

Chain of Mas-related G-protein coupled receptor member X1 (Homo sapiens) (Q96LB2 whole entry, looked up): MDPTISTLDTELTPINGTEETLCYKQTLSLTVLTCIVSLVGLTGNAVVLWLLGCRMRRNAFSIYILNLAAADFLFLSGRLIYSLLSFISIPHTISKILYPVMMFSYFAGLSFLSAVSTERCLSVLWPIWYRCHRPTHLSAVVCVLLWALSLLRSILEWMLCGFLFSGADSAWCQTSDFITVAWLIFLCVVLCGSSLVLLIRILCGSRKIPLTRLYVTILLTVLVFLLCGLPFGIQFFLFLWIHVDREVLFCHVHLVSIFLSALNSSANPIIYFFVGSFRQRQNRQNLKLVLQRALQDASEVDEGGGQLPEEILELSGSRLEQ

Structure (SMILES) | B-score
CCC(C)c1ccc(O)c(/C=N/O)c1 (stereo not drawn) | 6.88 (active)
O=C(N/N=C/C=C/c1ccccc1)C1CC1(c1ccccc1)c1ccccc1 (stereo not drawn) | 14.2 (active)
Cc1ccc(C2Nc3cccc4cccc(c34)N2)cc1 | inactive
COC(=O)C1=C(C)NC2=C(C(=O)c3ccccc32)C1c1ccc(-c2ccc(C(=O)O)cc2)o1 (stereo not drawn) | 16.1 (active)
C=CCOc1ccccc1NC(=O)CN1C(=O)CNC1=O | inactive
COc1cc(OC)nc(N/N=C(\c2ccccc2)c2ccncc2)n1 | 9.14 (active)
CCC(=O)Nc1nc(C)c(C(=O)Nc2cccc(Cl)c2)s1 | inactive
CCC(C)Sc1nc(C)nc2c1c(=O)n(C)c(=O)n2C (stereo not drawn) | 17.1 (active)
Cc1ccc(OC(=O)c2cc3ccccc3o2)cc1 | 6.5 (active)
CC1CCN(c2ccc(-c3ccc(NC(=O)c4ccco4)cc3)nn2)CC1 | inactive
COc1cc(C)c(C)cc1S(=O)(=O)N1CCCc2ccccc21 | 7.48 (active)
COc1ccc(S(=O)(=O)N2CCC(C(=O)N3CCc4ccccc4C3)CC2)cc1OC | inactive
COc1ccc(CCNS(=O)(=O)c2cccc([N+](=O)[O-])c2)cc1 | inactive
Clc1ccc(Nc2ncnc3c2nnn3Cc2ccccc2)cc1 | inactive
CCCCCCCCCCCC(=O)O | inactive
COc1ccc(C2=CC(c3cccc(OC)c3)n3nnnc3N2)cc1 (stereo not drawn) | inactive
Cc1ccc2c(c1)C1CN(C)CCC1N2S(=O)(=O)c1ccc(Oc2ccc([N+](=O)[O-])cc2)cc1 (stereo not drawn) | inactive
CC1=C(C(=O)Nc2cc(C)ccn2)C(c2cnn(C)c2)C2=C(CC(c3ccccc3)CC2=O)N1 (stereo not drawn) | inactive
COc1ccc(C(=O)C2CCCN(C(=O)c3cc4nc(C)cc(C)n4n3)C2)cc1F (stereo not drawn) | inactive
O=C(c1ccc(OC2CCN(Cc3ccccn3)CC2)cc1)N1CCCCCC1 | inactive
O=C(Nc1cccc(Cl)c1)c1cncn1-c1ccc(F)cc1 | 12.5 (active)
CC(C)(C)NC(=O)CSc1nnc(NC(=O)CCc2ccccc2)s1 | inactive

Structure (SMILES) | B-score
COc1ccc(C(=O)CN2C(=O)NC3(CCc4ccccc43)C2=O)c(OC)c1 (stereo not drawn) | inactive
Cc1ccc(Oc2nc3ccccc3n3c(C)nnc23)cc1 | inactive
O=C(Oc1ccc(Br)cc1C(=S)N1CCOCC1)c1cccc([N+](=O)[O-])c1 | inactive
Cc1c(C(=O)N(C)CCc2cnn(C)c2)oc2c(F)cccc12 | inactive
Cc1ccc2nc(Nc3ccccc3)cc(C)c2c1 | 14 (active)
COc1ccccc1OCCOc1ccc(/C=C2\C(=N)N3N=C(C)SC3=NC2=O)cc1 | inactive
COc1cccc(CN(C)CC(O)COC(c2ccccc2)c2ccccc2C)c1 (stereo not drawn) | inactive
CC(=O)c1ccc(NC(=O)c2ccc(-n3cncn3)c([N+](=O)[O-])c2)cc1 | inactive
COc1ccc(CCNC(=O)C(=O)NCc2ccccc2C)cc1OC | inactive
O=C(NC1CC1)C1CCCN(C(=O)NC2CCCCC2)C1 (stereo not drawn) | inactive
Cc1nc2ccccc2cc1OCc1ccc(F)cc1 | 11.8 (active)
Cc1ccc(-n2ccc(=O)c(C(=O)O)n2)cc1 | inactive
CC1(C)CC(=O)c2cnc3nc4ccccc4n3c2C1 | inactive
COc1ccc(C(=O)NC(=S)NC2CCCCC2)cc1 | 7.2 (active)
Cc1cc(N2C(=O)c3ccc(C(=O)NCc4ccccc4)cc3C2=O)no1 | inactive
CCCCN(CCCC)CCC(O)c1cc2c(Cl)cc(Cl)cc2c2cc(C(F)(F)F)ccc12 (stereo not drawn) | inactive
CCOC(=O)Cc1csc(NC(=O)CN(C)S(=O)(=O)c2ccc3c(c2)CCC(=O)N3)n1 | inactive
COc1cc(C(=O)NCc2cc3cc(Cl)ccc3n2C)cc(OC)c1OC | inactive
CC1CCCC(C)N1/N=C/c1ccccc1OC(F)F (stereo not drawn) | inactive
O=C(ON=C1CCN(S(=O)(=O)c2ccccc2)CC1)c1ccc(Cl)cc1 | inactive
CCOC(=O)c1cccc(NC(=O)C2CCN(c3ncnc4c3nc3n4CCCCC3)CC2)c1 | inactive
Cc1ccc(NS(=O)(=O)c2cn(C)c(=O)n(C)c2=O)c(C)c1 | inactive

Structure (SMILES) | B-score
C/C(=N\Nc1nc2ccccc2[nH]1)c1cccs1 | inactive
COc1ccc(-c2cc(C(F)(F)F)nc(S(C)(=O)=O)n2)cc1OC | 8.21 (active)
CCN(c1cccc(C)c1)S(=O)(=O)c1ccc(-c2coc(C)n2)cc1 | 8.56 (active)
COc1cc(OC)c(-n2cc(-c3ccc(Cl)cc3)[nH]c2=O)cc1Cl | inactive
COc1cc2c(cc1OC)C(c1ccccc1Br)NC(=O)C2 (stereo not drawn) | inactive
O=C(Nc1ccc(F)cc1)N1CCN(c2ccc(F)cc2)CC1 | inactive
COC1(C2=NCCN2)COc2ccccc2O1 (stereo not drawn) | inactive
COc1cccc(NC(=O)NCCN2CCCCC2)c1 | inactive
Cc1cc(Nc2ccc(Br)cc2)nc2ccccc12 | inactive
COCCn1c(CN2CCC(Cc3ccccc3)CC2)nc2c1c(=O)n(C)c(=O)n2C | inactive
Cc1ccc2nc(Nc3ccccc3O)nc(-c3ccccc3)c2c1 | inactive
CC(=O)N1c2ccc(S(=O)(=O)N3CCCC(C(=O)Nc4cccc(Cl)c4)C3)cc2CC1C (stereo not drawn) | 16.4 (active)
Cc1ccc(NC(=O)Nc2ccc3oc(C)nc3c2)cc1 | inactive
CCN(CC(=O)NC1CCS(=O)(=O)C1)S(=O)(=O)c1ccccc1 (stereo not drawn) | inactive
CCn1c(C)nc2c1C(=O)c1ccccc1C2=O | 6.92 (active)
O=C1CCCCN1CCCC(=O)N1CCCC(Nc2ccc(F)cc2)C1 (stereo not drawn) | inactive
CC(OC(=O)CNS(=O)(=O)/C=C/c1ccccc1)C(=O)Nc1ccc(S(=O)(=O)N2CCCC2)cc1 (stereo not drawn) | inactive
Cc1cc(C)c(NC(=O)CN2C(=O)NC(Cc3ccccc3)C2=O)c(C)c1 (stereo not drawn) | inactive
CC(C)CCn1cnc2c1c(=O)n(CC(=O)NC(N)=O)c(=O)n2Cc1ccccc1 | inactive
Oc1ccc(C2Nc3cccc4cccc(c34)N2)cc1 | inactive
O=S(=O)(Nc1ccc(Oc2ncccn2)c(Cl)c1)c1ccc(F)cc1 | inactive
CCN(CC)C(=O)CC1(c2ccccc2OC)CCOC(C(C)C)C1 (stereo not drawn) | inactive

Structure (SMILES) | B-score
Cc1nnc(NCCO)c2ccccc12 | inactive
CCn1nccc1C(=O)Nc1ccc(S(=O)(=O)NC23CC4CC(CC(C4)C2)C3)cc1 | inactive
CN(C)c1ccc(Nc2c3c4c(cccc4n(C)c2=O)C(=O)c2ccccc2-3)cc1 | inactive
COc1ccc(S(=O)(=O)N2CCCC(C(=O)NCCCn3ccnc3)C2)cc1OC (stereo not drawn) | inactive
CC(C)CC(=O)N/C(N)=N/c1nc2ccccc2s1 | 12.9 (active)
O=C1CCC(Cc2ccccc2)N1 (stereo not drawn) | inactive
Cc1cccc[n+]1CC(=O)c1ccccc1 | inactive
CSc1nc(C)nc2c1c(=O)n(C)c(=O)n2C | inactive
Cc1ccc(SCC(=O)c2cc(C)c(OC(=S)N(C)C)c(C)c2)cc1 | inactive
CCn1cc(C(=O)NCC(=O)NC(C)(C)CO)c(=O)c2cc3c(cc21)OCO3 | inactive
O=C(Cc1ccc(S(=O)(=O)N2CCCC2)s1)NC1CCCCCC1 | inactive
Cc1cc(C(=O)N2CCC(C(=O)O)CC2)c(C(F)(F)F)o1 | inactive
O=C(N/N=C/c1cc2c(cc1Br)OCO2)C1COc2ccccc2O1 (stereo not drawn) | inactive
O=C(Nc1sc2c(c1C(=O)O)CCC2)c1ccccc1F | inactive
OCC[C@H]1C[C@H](O)[C@@H](O)[C@]2(CCc3ccccc3O2)O1 | inactive
O=C(Nc1ccc(F)cc1)c1cc2c(s1)CCCC2 | inactive
COc1ccc(OC)c(/C(C)=N\NC(=O)c2cc3cc(Cl)ccc3n2C)c1 | 6.86 (active)
Cc1ccc(CN(Cc2cccnc2)C(=S)Nc2cccc(Cl)c2C)cc1 | inactive
Cc1c(C(=O)NCC2CCCO2)sc2nc(-c3ccccc3)cn12 (stereo not drawn) | inactive
Cc1ccc(NS(=O)(=O)c2ccc3c(c2)oc(=O)n3C)c(C)c1 | inactive
COC(=O)c1c(C)cc(O)c(C)c1O | inactive
CCCCN1C(N)=NC[C@@H]1CC1CCCCC1 | inactive
